61 compounds from PubChem BioAssay AID641 (Vanderbilt High Throughput Screening Facility, 2007) can be followed below.

Among all 58,000 compounds or so, about 3,400 (5.9%) were called active.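 The calls were made as follows: active = luminescence count or its row- and column-corrected plate score outside the 99.7% band of the plate's sample wells, on either side; inactive = the rest.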 Many of the other results were omitted from the sample, so actives are more common in it than they were. Where a SMILES comes first, the peptide text is derived from it. The star is where a group is joined. Bz = O=C(c1ccccc1)*

The target of this test is D(1A) dopamine receptor (Homo sapiens) (UniProt P21728). Briefly: D1 CRE-luciferase signal change, two-sided – cell-based, HEK293 D1, dopamine EC30, D1 allosteric modulator project, primary screen (AID 641). The following applies: dopamine EC30 potentiation, at 10 µM, actives deviate in either direction.
Chain of D(1A) dopamine receptor (Homo sapiens) (P21728 whole entry, looked up): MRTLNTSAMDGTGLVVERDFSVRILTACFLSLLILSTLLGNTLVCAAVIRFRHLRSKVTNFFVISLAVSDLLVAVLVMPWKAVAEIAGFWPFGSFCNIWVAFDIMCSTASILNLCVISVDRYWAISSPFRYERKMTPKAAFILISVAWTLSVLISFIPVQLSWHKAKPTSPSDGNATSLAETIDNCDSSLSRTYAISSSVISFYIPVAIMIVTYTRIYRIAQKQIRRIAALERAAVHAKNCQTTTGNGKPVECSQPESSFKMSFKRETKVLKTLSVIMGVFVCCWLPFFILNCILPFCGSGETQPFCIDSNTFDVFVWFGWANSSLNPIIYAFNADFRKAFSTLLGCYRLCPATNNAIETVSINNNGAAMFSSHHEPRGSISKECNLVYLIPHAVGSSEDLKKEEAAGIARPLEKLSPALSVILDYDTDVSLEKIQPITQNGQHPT
As to `CC(=O)Nc1cccc(NC(=O)c2c(-c3ccccc3)noc2C)c1`, the B-score was 0.894 (inactive).
Consider `COc1ccc(NC(=O)c2cccc(NC(=O)c3ccco3)c2)c(OC)c1`, for which the B-score was -0.0282 (inactive).
Next, `Cc1ccc(C(=O)NCCNS(=O)(=O)c2ccccc2)cc1`: -0.839 (inactive); `CC(Nc1nc(N2CCCC2)nc2ccccc12)c1ccccc1` (stereo unspecified): -4.18 (active); `CC(C)(C)Nc1c(N)c(=O)oc2ccccc12`: -1.25 (inactive).
To `O=C(Cn1cnc2c(nnn2-c2ccccc2)c1=O)N1CCC(Cc2ccccc2)CC1` belongs -0.43 (inactive); to `O=C(NCc1ccco1)c1nc(-c2ccccc2)n(-c2ccccc2)n1`, -1.33 (inactive).
For `C=CCc1cccc2cc(C(=O)N3CCN(C(=O)OCC)CC3)c(=O)oc12`, the B-score is -0.147 (inactive).
To `CC(C)C(=O)Nc1c(C(=O)c2ccc(F)cc2)oc2ccccc12` belongs 1.66 (inactive); to `COc1ccccc1NC1=NC2(CCCC2)N=C(N)N1`, -3.14 (active).
Take `COCC(C)N=CC1=C(O)CC(C)(C)CC1=O` (stereo unspecified): the B-score was 0.0482 (inactive).
For `COc1ccccc1N1CCN(Cc2ccc(OC)c3ccccc23)CC1`, the B-score is -0.325 (inactive).
To `CN(C)c1nc(N)nc(CSc2nnnn2-c2cccc3ccccc23)n1` belongs 7.63 (active); to `CC(=O)c1cccc(NC(=O)c2ccncc2)c1`, -0.215 (inactive); to `COc1ccccc1NC1=NC(c2ccc(Cl)cc2)N=C(N)N1` (stereo unspecified), -3.3 (inactive).
To `Clc1ccc(C2CC(c3cccs3)n3ncnc3N2)cc1Cl` (stereo unspecified) belongs 2.58 (inactive); to `Cc1cc(NC(=O)Nc2ccccc2)n(-c2ccccc2)n1`, -0.331 (inactive).
Consider `O=C(c1cccs1)N(C(=O)c1cccs1)c1ccccn1`, for which the B-score was -0.339 (inactive).
As to `O=C1CCCN1CCCNc1ncnc2c1[nH]c1ccccc12`, the B-score was -0.02 (inactive).
To `Cc1ccccc1CSCC(=O)NC(=O)NC(C)(C)C` belongs 0.485 (inactive).
Next, `COC(=O)CSC1=C(C#N)C(c2ccccc2OC)C(C(=O)OC)C(=O)N1` (stereo unspecified): 0.897 (inactive); `CCOc1ccccc1N(CC(=O)Nc1ccccc1C(=O)OC)S(C)(=O)=O`: 0.461 (inactive); `CCn1nc(C(=O)OCC(=O)N2c3ccccc3CC2C)c2ccccc2c1=O` (stereo unspecified): 4.38 (active).
To `CCC(C)(C)n1nnnc1C(c1ccccc1OC)N1CCSCC1` (stereo unspecified) belongs -0.522 (inactive).
On to `COc1ccccc1N1CC(O)=C(c2nc3ccccc3s2)C1=N`, for which the B-score is -0.346 (inactive).
Next, `CC(C)n1c(C(O)c2ccccc2)nc2ccccc21` (stereo unspecified): 3.08 (active); `O=C(O)CCCC(=O)Nc1ccccc1-n1ccnc1`: -0.0259 (inactive); `CSCCC1NC2(C(=O)Nc3ccc(Cl)cc32)[C@@H]2C(=O)N(C3CCCC3)C(=O)[C@H]12` (stereo partly specified): 0.395 (inactive).
To `O=S(=O)(c1cccs1)N1CCN(Cc2ccccc2)CC1` belongs 0.549 (inactive); to `O=C(c1ccc2c(c1)OCCO2)C1CCN(S(=O)(=O)c2cccc(F)c2)CC1`, 0.0652 (inactive); to `Cn1c(-c2ccc(F)cc2)cnc1SCC(=O)NCc1ccco1`, -0.294 (inactive).
Next, `Cc1cccc(-n2ncc3c(N4CCc5ccccc54)ncnc32)c1`: -0.748 (inactive); `COC(=O)c1ccccc1NC(=O)C1CCN(S(=O)(=O)c2cc(OC)ccc2OC)CC1`: 16.9 (active); `O=C(NC(Cc1ccccc1)C(=O)N1CCCC1C(=O)O)c1ccccc1` (stereo not drawn) (Bz-Phe-Pro-OH; configuration not given here): 0.682 (inactive).
Regarding `Nc1ccc(-c2nnc(-c3ccc(-c4ccccc4)cc3)o2)cc1`, the B-score was -0.481 (inactive).
Next, `c1ccc(-c2cc(-c3nnc4sc(-c5ccccn5)nn34)[nH]n2)cc1`: -0.359 (inactive).
To `O=C(CSc1nnc(-c2cccs2)n1-c1ccccc1)NCc1ccco1` belongs 0.124 (inactive); to `Cc1ccc(-c2nnc(SC(C)C#N)n2N)cc1` (stereo unspecified), -0.328 (inactive).
To `CC(C)c1cc(C(=O)O)on1` belongs 3.98 (active).
For the compound `O=C(O)COc1nsnc1N1CCOCC1`, the B-score was 0.787 (inactive).
Next, `CC(=O)c1c(C)c[nH]c1C`: -3.34 (active); `COC(=O)c1ccc(CSc2nc3ccccc3c(=O)n2-c2cccc(OC)c2)o1`: 2.88 (inactive); `Cc1cc(C)c2c(n1)nn1c(N3CCN(c4cccc(Cl)c4)CC3)cc(C)nc21`: -0.0327 (inactive).
To `CCSC(C)CC1C/C(=N/O)c2c(C)noc2C1` (stereo unspecified) belongs 3.09 (inactive); to `COc1ccc(-c2nnc(SCC(=O)NC3CCCCC3)o2)cc1OC`, 5.11 (active); to `COc1ccc(C(=O)n2nc(-c3ccc(C)cc3)nc2N)cc1OC`, 0.0973 (inactive).
To `CCOC(=O)c1ccccc1NC(=O)CC1Nc2ccccc2NC1=O` (stereo unspecified) belongs -0.897 (inactive).
`COc1ccc(-c2nn3c(-c4ccccc4)nnc3s2)cc1OC`: the B-score was 8.24 (active).
Next, `N#Cc1ccc(COC(=O)Cn2nnc(-c3ccccc3)n2)cc1`: 0.71 (inactive); `Cc1cc(C(=O)O)c(S(C)(=O)=O)s1`: 0.833 (inactive).
Next, `Cn1c(SCC(=O)Nc2cccc(O)c2)nnc1-c1ccc(S(=O)(=O)N2CCOCC2)cc1`: 0.0252 (inactive); `C/C(Cl)=C\Cn1c(Nc2cccc(C)c2)nc2c1c(=O)n(C)c(=O)n2C`: 13.2 (active).
Next, `Cc1c(CN2CCC(C)CC2)c(=O)n(-c2ccccc2)n1C`: 0.319 (inactive); `CC(C)(C)NC(=O)c1cc(NC(=O)c2ccco2)cc(NC(=O)c2ccco2)c1`: -0.752 (inactive).
For `COc1ccc(-c2cc(C(F)(F)F)nc(SCCC(=O)NCc3ccco3)n2)cc1`, the B-score is 0.0331 (inactive).
To `COC(=O)c1nc(NC(=O)c2ccc(Cl)cc2)n[nH]1` belongs -0.0452 (inactive).
Next, `Cc1cccc(N2CCN(C(c3ccccc3)c3nnnn3CC3CCCO3)CC2)c1C` (stereo unspecified): -1.87 (inactive); `COC(=O)C(C)C1Sc2ccccc2NC1=O` (stereo unspecified): 4.51 (active); `CCOc1cccc(=O)c2c(C)n(CC3CCCO3)c(C)c12` (stereo unspecified): 0.961 (inactive).
To `CCOC(=O)c1cc2n(c1N)-c1ccccc1C2=O` belongs 1.46 (inactive).
As to `CNC(=O)CN1C(=O)c2ccccc2S1(=O)=O`, the B-score was 0.686 (inactive).
